The text below walks through data of paper PMC7819943, “Rice protein-binding microarrays: a tool to detect cis-acting elements near promoter regions in rice”.

Over roughly 68,000 sequences, “fluorescence intensity (a.u.)” has its median near 9,100; the highest 2% begin near 16,000. This is one part of a sample in which the highest values are shown more often than they occur.

The test deals with OsWRKY34 (Oryza sativa, UniProt Q0JBA9 1-250). Description: protein-binding microarray (RPBM); PBS, 2% BSA, 51.3 ng/ul salmon testes DNA, 50 uM zinc acetate, 200 nM TF, 25 C, 1 h; high values mean tight binding. Particulars: protein: recombinant; tags: N-terminal polyhistidine and DsRed monomer fusion (pET32a); label: CyDye5-dUTP incorporated in the synthesized complementary strand; 3' TTTTT single-stranded linker to array surface; dsDNA, one strand shown. Put shortly: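 Ni–NTA purification followed expression in E. coli BL21-CodonPlus of transcription factors fused N-terminally to a polyhistidine tag and DsRed. At 200 nM in PBS with 2% BSA, salmon testes DNA and 50 µM zinc acetate, the protein was incubated for 1 h at 25 °C with a custom Agilent array that had been primer-extended with Cy5-dUTP and blocked with 2% BSA. After washing, the array was read on an Axon 4000B scanner. The binding signal is per-feature fluorescence intensity in arbitrary units.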
Chain of OsWRKY34 (Q0JBA9 entry or part of it): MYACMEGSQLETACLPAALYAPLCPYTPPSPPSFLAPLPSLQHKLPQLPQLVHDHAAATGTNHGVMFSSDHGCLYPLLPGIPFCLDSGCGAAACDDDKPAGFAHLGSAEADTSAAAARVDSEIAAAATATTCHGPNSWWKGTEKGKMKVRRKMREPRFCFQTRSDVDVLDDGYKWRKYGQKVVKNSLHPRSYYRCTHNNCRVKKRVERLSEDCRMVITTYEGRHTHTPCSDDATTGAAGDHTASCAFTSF
Consider “ACACTCAAACGACACTTCACGCATCTCTCCTGAAATCTTGCGGAGTCACCTAGTGCAG”, for which the binding signal is 8780 fluorescence intensity (a.u.).
For “ACTTCAGATGTTTCTTGTTCCTACACTTCGCTGCTTCAGTCGGAGTCACCTAGTGCAG”, the binding signal was 11800 fluorescence intensity (a.u.).
Next, “CTCCTCTCTCTCTCAGCTCACCACACCTCGAGTCGCCGCCCGGAGTCACCTAGTGCAG”: 8180 fluorescence intensity (a.u.); “ACTGCTGTCTCCGCGTTACTCTACGCATGCATGCATGTATCGGAGTCACCTAGTGCAG”: 10000 fluorescence intensity (a.u.).
Next, “AGGGAGAGTGTGGGTGCGTGGGGCATATGGTGGTGCGGTGCGGAGTCACCTAGTGCAG”: 9950 fluorescence intensity (a.u.).
The same measure for “GGTGAGTTCTTGATTTGGGCGTGGAGCTTTTTTTCTTGGTCGGAGTCACCTAGTGCAG”: 8170 fluorescence intensity (a.u.); for “TATTCGATTTTGGGTGGTGGTTGTTAAGTTGGCATTTGCACGGAGTCACCTAGTGCAG”: 18300 fluorescence intensity (a.u.); for “CTGCTGTGTTGCACATTTTTCTGCTCTGTATACCTATAATCGGAGTCACCTAGTGCAG”: 12200 fluorescence intensity (a.u.).
Turning to “TGGGTGGGTGCGGCGTGGAGTGACGTGGCGGCGGGTGTGGCGGAGTCACCTAGTGCAG”, the binding signal was 8590 fluorescence intensity (a.u.).
Next, “CCCTCCCCTCTGCTTCCGTTCCCTTGGGTTGGGTTGTGTTCGGAGTCACCTAGTGCAG”: 8480 fluorescence intensity (a.u.).
“GGGGTGGACTGGGGTGTTTGGCTGCGTGAGTGCGGAGCGGCGGAGTCACCTAGTGCAG”: the binding signal is 8920 fluorescence intensity (a.u.).
Next, “GTGGTTATTCAATTTGTTGCTTGTTTTTGTTTCAAGTTGGCGGAGTCACCTAGTGCAG”: 10700 fluorescence intensity (a.u.); “TATATCATATGCGGGCGTGATCTATTGGGGCGGGGTGTGGCGGAGTCACCTAGTGCAG”: 20000 fluorescence intensity (a.u.); “GGTGGGTGTGTGCTTGTTTCGGCGTGTGATTTGGGCGGAGCGGAGTCACCTAGTGCAG”: 16500 fluorescence intensity (a.u.).
Next, “CCCTTGGGTTGGGTTGTGTTGCTCCCTCTGCTGCATTAATCGGAGTCACCTAGTGCAG”: 18100 fluorescence intensity (a.u.); “ATTCTGATTGGGTGTGGTTGGTTTGATTTTCTGTTAAGCACGGAGTCACCTAGTGCAG”: 11700 fluorescence intensity (a.u.).
The same measure for “GAATCATGAGTTGGTTGGGTTGGCATTAAACTGTTTTGAGCGGAGTCACCTAGTGCAG”: 12100 fluorescence intensity (a.u.); for “CTCTCGTTGTTTTTGCTCTTTTGGGTTCGCTCGGAAGATGCGGAGTCACCTAGTGCAG”: 8490 fluorescence intensity (a.u.); for “ACTTTTTAGTGCGTATTTGACTATTCGTCTTATTTAAAAACGGAGTCACCTAGTGCAG”: 9800 fluorescence intensity (a.u.).
Turning to “CTTCGATTGGTTTGTTGGTTTGACTGGAATTCGGATGGATCGGAGTCACCTAGTGCAG”, the binding signal was 10100 fluorescence intensity (a.u.).
As to “CACTCAACCTAACTGTTGAACGGTCCTGTTCTGGCCAACGCGGAGTCACCTAGTGCAG”, the binding signal was 8890 fluorescence intensity (a.u.).
The same measure for “GGGCCTATAACTGTAGTTCCATCACGTCTCTCTGTACGTTCGGAGTCACCTAGTGCAG”: 8820 fluorescence intensity (a.u.).
For the sequence “GCCATGGGGTTGACTCTCTGGGTGTTCTTGGTTTCTTGGCCGGAGTCACCTAGTGCAG”, the binding signal is 10500 fluorescence intensity (a.u.).
Next, “TGGTGGCGGCGGTGGCAGTGGTGGTGTTGGGATTGGGGTACGGAGTCACCTAGTGCAG”: 9230 fluorescence intensity (a.u.).
For “TATTTAACACCGTTGACTTTTTAGCACATGTTTGACCGTTCGGAGTCACCTAGTGCAG”, the binding signal was 38200 fluorescence intensity (a.u.).
Next, “AGCCACGACCCAATCTTCGCTGCGGTTGACTTTAAATTAACGGAGTCACCTAGTGCAG”: 9760 fluorescence intensity (a.u.).
Next, “TTGATACCGTTGACTTTTTAGCACATGTTTGACCATTCATCGGAGTCACCTAGTGCAG”: 39400 fluorescence intensity (a.u.); “ACGAACCTAAGCACTTCCAAATCAAATCAATCAAAGCTCTCGGAGTCACCTAGTGCAG”: 56100 fluorescence intensity (a.u.); “TCAAACGATGCCATTCACCACGTGCCACTTTATATCAAACCGGAGTCACCTAGTGCAG”: 11700 fluorescence intensity (a.u.).
Next, “TTCATTCATATGGTGTAACTTTTTGTCGCTGTAGGATCGCCGGAGTCACCTAGTGCAG”: 8130 fluorescence intensity (a.u.); “CCTTCCGTTTGACACTGTTGACTTTTTTAAATATGTTTGACGGAGTCACCTAGTGCAG”: 16100 fluorescence intensity (a.u.).
As to “GTGGTTGGTTGGTGCGGTTGCGGCGGGTGATCGAACGATGCGGAGTCACCTAGTGCAG”, the binding signal was 12100 fluorescence intensity (a.u.).
Next, “GTGCTCGGCTCCTCTCTCAGTAGCTTGTATGTGTCAGTTGCGGAGTCACCTAGTGCAG”: 10500 fluorescence intensity (a.u.); “GTGCATGTGTAGGGAGGGCACAATGGAGGGGTGTTTTTTTCGGAGTCACCTAGTGCAG”: 15000 fluorescence intensity (a.u.).
Next, “CTAATCCCCTCTAGCTAGCCTCTTTTTTCTCCATTTGTTTCGGAGTCACCTAGTGCAG”: 11100 fluorescence intensity (a.u.).
The same measure for “GGCTCAACAAATAATGTGAAGATCTCTCATTTTCATTTTCCGGAGTCACCTAGTGCAG”: 8050 fluorescence intensity (a.u.).
Regarding “CACCACCCAGATCTGTCTCGTCTCTGTTCTTGCCTTCGCTCGGAGTCACCTAGTGCAG”, the binding signal is 11900 fluorescence intensity (a.u.).
Next, “GCAACTTTTTTTCCAAATGTTTGGCATCTGGTGTGTCATCCGGAGTCACCTAGTGCAG”: 8040 fluorescence intensity (a.u.); “TGCACCTGTTTGGCTTAGTACCAGTGCGCTACTGGTTTCACGGAGTCACCTAGTGCAG”: 9680 fluorescence intensity (a.u.); “CCACCAATCCACCACCGCCACGCCACTTCACCCTTGTTTTCGGAGTCACCTAGTGCAG”: 9810 fluorescence intensity (a.u.).
As to “TTTCGTCAGCTGATCGTATATTGACCTTTTCTGTCTCTGTCGGAGTCACCTAGTGCAG”, the binding signal was 10500 fluorescence intensity (a.u.).
The same measure for “GTACGACAGTAGTTGTTTTTCTCGCTTTTGATTTTGAGTCCGGAGTCACCTAGTGCAG”: 8560 fluorescence intensity (a.u.).
